The panel holds about 83,000 compounds, 20% with a hit somewhere; the sample as a whole holds those more often.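 The test compound was applied at a single concentration to cells in 96-well plates for 48 hours, and percent growth was recorded.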 Values without a mark were called inactive. Activity calls are given as the source filed them.
System: UACC-62 melanoma
Experiment: NCI-60 one-dose screen, 48 h (100 = growth as untreated, 0 = no growth, -100 = all killed)
Conditions: 10 µM unless noted
Experimental: Growth inhibition of the UACC-62 human tumor cell line is measured as a screen for anti-cancer activity. Cells are grown in 96 well plates and exposed to the test compound for 48 hours. Compounds are tested at a single concentration, which is 10^-5 M for most compounds. The reported endpoint is percent growth (GI% or GIPRCNT), where numbers from 0 - 100% represent growth inhibition, and numbers from -100% - 0 represent cell death. For example, a value of 40 represents 60% growth inhibition. A value of 0 means no net growth occurred over the course of the experiment. A value of -40 indicates 40% of cells at the beginning of the experiment died by the end of the experiment. A value of -100 means all cells are dead at the end of the experiment.
NCI-60 Human Tumor Cell Lines Screen was performed using the standard one-dose NCI protocol, which is described in more detail at https://dtp.cancer.gov/discovery_development/nci-60/default.htm.
Compounds with GIPRCNT values below 10 were considered active. Activity score was based on GIPRCNT using the following formula: […]
Score is 0 for GIPRCNT values of 100 or above, 50 for GIPRCNT values of 0, and 100 for GIPRCNT values of -100.

| SMILES | growth |
| --- | --- |
| CN(C)c1ccc(/C=C(\C#N)c2nc3ccccc3s2)cc1 | 101% |
| COC1/C=C\OC2(C)Oc3c(C)c(O)c4c(O)c(c(CN(C)CCO)c(O)c4c3C2=O)NC(=O)/C(C)=C\C=C/C(C)C(O)C(C)C(O)C(C)C(OC(C)=O)C1C (stereo not given) | 97.6% |
| O=C(O)c1cn(C2CC2)c2cc(N3CCN(Cc4nc5c(cnn5-c5ccc([N+](=O)[O-])cc5)c(=O)[nH]4)CC3)c(F)cc2c1=O | 86.6% |
| O=C1/C(=C/c2ccc(F)cc2)CN(C(=O)CCN2CCC(=NO)CC2)C/C1=C\c1ccc(F)cc1 | -67.2% (active) |
| CCOc1ccc(Nc2nc(-c3c(C)nc4ncccn34)cs2)cc1 | 10.6% |
| CC(C)C1=C[C@@]23CC[C@@H]4[C@](C)(CCC[C@@]4(C)C(=O)OCC#CCN4CCCC4)[C@H]2C[C@@H]1[C@H]1C(=O)OC(=O)[C@H]13 | 82.1% |
| CCN(CC)CC(O)c1cc(-c2ccc(Cl)cc2)nc2c(C)c(Cl)ccc12 (stereo not given) | -92.3% (active) |
| COc1ccc(C2CC(=O)Nc3c2c(C)nn3-c2nc3ccccc3[nH]2)cc1 (stereo not given) | 104% |
| O=[N+]([O-])c1cccc(-c2nc3sccn3c2-c2ccnc(NCCCNS(=O)(=O)c3ccc(Br)cc3)n2)c1 | 2.78% (active) |
| CC1(C)OCC2OC3(C(=O)O)OC(C)(C)OC3C2O1 (stereo not given) | 111% |
| CCC(=O)OCc1cccc(OC)c1 | 95.8% |
| COc1cnc2c(c1)C(=O)c1c-2n(CCCBr)c(=O)c2cc([N+](=O)[O-])ccc12 | -62.3% (active) |
| O=C(/C=C\c1ccc2ccccc2n1)c1cc(Cl)ccc1O | 71.4% |
| CNC(=S)N/N=C/CSC/C=N/NC(=S)NC | 89.2% |
| O=c1c(/C=C/c2ccco2)nnc(SCCN2CCOCC2)n1/N=C/c1ccc([N+](=O)[O-])cc1 | 96.2% |
| N#Cc1c(N)nc(N)nc1Nc1ccc(Br)cc1 | 86.4% |
| CCN(CC)Cc1cc(Nc2c3ccc(Cl)cc3nc3c(C)cccc23)ccc1O | -79.3% (active) |
| O=C1C(Cl)=C(Cl)C(=O)c2c1nc1n2CCCC1 | 93.7% |
| O=C(CO[N+](=O)[O-])Nc1ccc(C(=O)/C=C/c2ccc(Cl)cc2)cc1 | 49.2% |
| O=C1c2c[n+](Cc3ccccc3)ccc2-c2nc3ccccc3c3ccnc1c23 | -58.5% (active) |

| SMILES | growth |
| --- | --- |
| CC[C@H](Nc1cc(C)nc(N)n1)c1nc2cccc(NCc3ccc(C(=O)NO)cc3)c2c(=O)n1-c1ccccc1 | 9.65% (active) |
| CN1CCN(Cc2ccc(NC(=O)c3[nH]ncc3Nc3ncnc4c3CCC4)cc2)CC1 | 9.97% (active) |
| COc1ccc(C/C(C)=C(\c2ccc(Cl)cc2)c2ccc(OCCN3CCCCCC3)cc2)cc1 | 93.2% |
| Cc1cc(Cl)ccc1Nc1nc(C(F)(F)F)ccc1C(=O)N/N=C/c1ccc(F)cc1 | 15.4% |
| C=C1CC2(OC1=O)C(=O)N(CCCCCCCN1C(=O)C3(CC(=C)C(=O)O3)c3ccccc31)c1ccccc12 (stereo not given) | 34.9% |
| O=C1/C(=C/c2ccc(Cl)c(Cl)c2)CN(C(=O)CCN2CCC(=NO)CC2)C/C1=C\c1ccc(Cl)c(Cl)c1 | -92.3% (active) |
| COc1ccc(CNc2nccnn2)cc1 | 93.4% |
| Oc1cccc(Nc2nccc(-c3ccc4ccccc4c3)n2)c1 | 32.9% |
| C=C1CC[C@@H]2[C@](C)(COC(C)=O)[C@H](OC(C)=O)CC[C@@]2(C)[C@@H]1CC(NCc1ccc(F)cc1)C1=CCOC1=O (stereo not given in full) | 32.2% |
| Oc1c(Cl)cc(Cl)cc1CNc1nccnn1 | 93.9% |
| C#Cc1nc2ccccc2c(=O)[nH]1 | -77.2% (active) |
| Nc1cc2ccncc2c2ccccc12 | 60.7% |
| Cc1nc2sc(C(=O)Nc3cccc4c3OCCO4)c(N)c2cc1C(C)O (stereo not given) | 22% |
| Cc1cc(N/N=C/c2nc(-c3ccc(Cl)cc3)oc2C)c2cc(Br)ccc2n1 | 58.2% |
| Cc1ccc2c(c1)C(=O)/C(=C/c1ccc(OCC(=O)c3ccccc3)cc1)O2 | 63.8% |
| COc1ccc(Cl)cc1Nc1nc(C(F)(F)F)ccc1C(=O)N/N=C/c1cccnc1 | 50.9% |
| COc1ccc2[nH]c(=O)c(/C=C/C(=O)c3ccc(Nc4nccc(-c5ccc6ccccc6c5)n4)cc3)cc2c1 | 88.7% |
| Cn1c2c(Cl)c(Cl)ccc2c2ccn3c(=O)c4ccccc4nc3c21 | 90.6% |
| CCN(CC)C12CCCCC1(C)C(C#N)(C#N)C(C#N)=C(N)O2 (stereo not given) | 90.8% |
| c1ccc(Sc2ncnc3ccccc23)cc1 | 66.2% |
